# SMN2 splice up: enhancers of SMN2 splice variant expression; HEK293 SMN2-luciferase splicing reporter, luminescence, 30-36 h; Potency, µM (top dose mostly 46.1 µM), inactives show top-dose activity change, positive = activation, most hits filed as activators; 210,000 compounds, 2.8% hits; AID 1458; note: % of control where 0% means no effect; nearly all actives have a fitted effect of over 55% in size
#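 HEK293 cells carry an SMN2 minigene-luciferase reporter in which exon 7 inclusion puts luciferase in frame. Cells were seeded at 2000 cells/well, attached for 10-12 hours, then exposed to compounds for 30-36 hours at 37C before ONE-Glo luminescence.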
# NPC1 prom act: activates the NPC1 promoter; 320,000 compounds, 2.4% hits; Huh7 NPC1 promoter luciferase reporter, 24 h; Potency, µM (series often up to 9.22 µM), without a hit: at the highest dose activation, actives largely listed as activators; note: % of control where 0% means no effect; nearly all actives have a fitted effect of over 60% in size
#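 Huh7 cells stably carrying NPC1 promoter–luciferase, plated in Opti-MEM with 10% FBS for 2 h, were exposed to compound in DMSO for 24 h at 37 °C; luciferase reagent was added for 10 min and luminescence read.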
# FLuc modulator: inhibits or activates purified firefly luciferase, miR-21 counter-screen; Potency, µM (highest dose often 57.5 µM), for the others: at the highest dose activity change, negative = inhibition, hits mostly inhibitors; 360,000 compounds, 6.9% hits; purified FLuc, Km substrates, luminescence inhibition; P08659;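 note: plate controls were vehicle for no effect and reference inhibitor for full effect; nearly all actives have a fitted effect of over 55% in size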
# Target sequence (P08659 whole entry, looked up): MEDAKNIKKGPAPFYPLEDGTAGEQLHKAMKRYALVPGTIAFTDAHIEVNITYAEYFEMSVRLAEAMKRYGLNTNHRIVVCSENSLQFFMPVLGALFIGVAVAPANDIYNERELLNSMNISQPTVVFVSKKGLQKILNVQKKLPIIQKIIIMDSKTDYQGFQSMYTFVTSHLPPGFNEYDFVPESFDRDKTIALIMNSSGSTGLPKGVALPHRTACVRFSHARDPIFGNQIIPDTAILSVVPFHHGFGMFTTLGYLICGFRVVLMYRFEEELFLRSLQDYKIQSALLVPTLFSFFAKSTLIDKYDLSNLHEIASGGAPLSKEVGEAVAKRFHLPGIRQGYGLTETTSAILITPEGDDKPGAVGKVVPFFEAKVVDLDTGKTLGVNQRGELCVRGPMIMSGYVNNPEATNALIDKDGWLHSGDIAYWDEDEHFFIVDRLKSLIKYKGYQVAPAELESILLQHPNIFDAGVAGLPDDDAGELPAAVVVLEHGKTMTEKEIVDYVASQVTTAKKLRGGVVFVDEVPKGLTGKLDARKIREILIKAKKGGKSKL
#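 Purified P. pyralis luciferase, 10 nM final, with Km-level 10 uM D-luciferin and 10 uM ATP in 50 mM Tris acetate pH 7.5, 10 mM Mg acetate, 0.01% Tween-20, 0.05% BSA; 6-point qHTS titration about 60 µM downward; luminescence read.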
# ELG1 repair inh: ELG1-dependent DNA repair inhibition; HEK293T ELG1-luciferase reporter, luminescence, 16 h; DNA damage induced by 5-fluorouridine; Potency, µM (top dose mostly 46.1 µM), for inactives: at the top dose activity change, negative = inhibition, most hits filed as inhibitors; 330,000 compounds, 2.3% hits; AID 504467; note: % is set by controls: 0 for no effect and ±100 for the full control effect; nearly all actives have a fitted effect of over 55% in size
#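 HEK293T cells expressing luciferase-tagged ELG1 (2,000/well) received 5-Fluorouridine plus compound or DMSO for 16 hr at 37 °C. Luciferase was read by ONE-Glo luminescence after 30 min at room temperature.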
# Rab9 promoter act: Rab9 promoter activation | Huh7 Rab9 promoter-luciferase reporter, luminescence, 24 h | Potency, µM (top dose mostly 9.22 µM), for the others: top-dose activation, negative = inhibition, hits mostly activators | 320,000 compounds, 2.8% hits | AID 485297; note: % of control where 0% means no effect; nearly all actives have a fitted effect of over 60% in size
#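 Luciferase signal after 10 min detection reagent at ambient indicates Rab9 promoter upregulation; stably transfected Huh7 cells were treated 24 h with compound in DMSO at 37 °C, 5% CO2.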
# ELG1 genotox: induces genotoxicity in HEK293T cells with luciferase-tagged ELG1; 330,000 compounds, 1.3% hits; HEK293T ELG1-luciferase reporter, luminescence, 16 h; AID 504466; Potency, µM (doses to about 46 µM), for inactives: at the top dose activity change, positive = activation, hits mostly activators; note: % of control where 0% means no effect; nearly all actives have a fitted effect of over 60% in size
#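 16 hr compound incubation (37 °C, 5% CO2) of HEK293T cells carrying luciferase-tagged ELG1; luciferase then measured by ONE-Glo luminescence after 30 min at RT.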
# The depositor's hits bear a star; u = inconclusive; x = no result shown; [ ] = remark or other dose. Hits are enriched below; roughly 9.2% of the tested compounds scored in any of these assays. Calls come from the whole dose curve; as a rule, active = well fitted curve in the direction sought with a large enough effect; inconclusive = small, poorly fitted or top-dose-only effect, or another doubt; inactive = no such curve, though single readings can be large; an effect the other way counts as inactive or inconclusive. Potency is the fitted concentration of half-maximal effect.
SMILES,SMN2 splice up,NPC1 prom act,FLuc modulator,ELG1 repair inh,Rab9 promoter act,ELG1 genotox
Cn1nnnc1SCc1nc2ccccc2s1,u,20%,u,u,u,14%
C=CCOC(=O)COc1ccc2c(C)c(CC)c(=O)oc2c1,29%,5%,12µM*,-6%,-3%,-1%
COc1ccc2[nH]c3c(c2c1)CCn1c-3nc2ccccc2c1=O,1.6µM*,0.2µM*,0.48µM*,u,0.25µM*,u
O=C(NC(=S)Nc1ccc2c(c1)OCCO2)c1ccco1,x,u,1.7µM*,u,1µM*,u
O=C(NCCCN1CCOCC1)c1cc(-c2ccc(Br)cc2)on1,-20%,-1%,u,u,-12%,0%
c1ccc2sc(SN3CCOCC3)nc2c1,-6%,0%,24µM*,21%,0%,4%
COc1ccc2nc(C)cc(Nc3ccc(N4CCN(C)CC4)cc3)c2c1,x,-19%,-1%,-6%,-25%,15%
CCOC(=O)N1CCC(NC(=O)c2ccc3c(c2)N(Cc2ccc(F)cc2)CCS3)CC1,-46%,-4%,1%,18µM*,0%,-27%
Cc1cccc(OCc2cc(-c3ccccc3)no2)c1C,x,u,12µM*,u,u,u
COc1ccc(CCn2c(C3CCCCC3)nc3c(c(=O)c4ccccc4n3C)c2=O)cc1,x,1%,-1%,16µM*,0%,-8%
COc1ccc(NS(=O)(=O)c2cccc(C(=O)NNC(=O)c3ccccc3OC)c2)cc1,x,-2%,u,-6%,4%,1%
Cc1ccc(-c2nc3ccsc3c(=O)[nH]2)cc1,18µM*,21%,12µM*,u,u,u
COc1ccc(/C=N/Nc2ccc([N+](=O)[O-])cc2)cc1Cn1cc([N+](=O)[O-])cn1,-11%,-1%,-16%,u,-8%,u
O=C(Nc1ccc(Oc2ccccc2)nc1)C1CCCCN1Cc1ccco1 (stereo not drawn),x,-30%,0%,u,-6%,5%
CN(c1ccccc1)S(=O)(=O)c1cccc(NC(=O)c2ccc3ncsc3c2)c1,x,-7%,-4%,15µM*,-13%,-10%
C=CCc1c(C)nc(SC)nc1Nc1ccc(C(C)=O)cc1,-8%,25%,u,7.3µM*,u,0%
CCOc1ccccc1C(=O)Nc1c(C(=O)Nc2ccc(F)cc2)oc2ccccc12,-11%,x,-1%,x,x,x
O=C(Nc1ccc(CN2CCOCC2)cc1)c1cc2ccccn2n1,u,0.32µM*,1.2µM*,u,0.45µM*,u
N/C(Cc1ccc([N+](=O)[O-])cc1)=N\OC(=O)c1ccco1,x,-1%,-3%,-11%,-3%,0%
COc1ccc(OCc2cc(C(=O)NC(C)Cc3cnccn3)no2)c(Cl)c1 (stereo not drawn),x,u,19µM*,u,u,u
O=C(Nc1cccc(F)c1)N1CCC(c2ccccc2)CC1,x,u,u,u,29%,u
Cc1cccc(C)c1OCC(=O)Nc1ccc(NC(=O)c2ccco2)cc1,x,-5%,-5%,-21%,-4%,-6%
COc1cccc(-c2cc(C(=O)Nc3ccc([N+](=O)[O-])cn3)c3ccccc3n2)c1,-26%,-4%,u,13µM*,-7%,-5%
COc1ccccc1N=Cc1c(C)[nH]n(-c2ccc(C)cc2C)c1=O,x,-1%,0%,-17%,-4%,-4%
COc1cc(C(=O)OCCCOC(=O)c2cc(OC)c(OC)c(OC)c2)cc(OC)c1OC,x,-5%,5%,-7%,4%,-2%
SMILES,SMN2 splice up,NPC1 prom act,FLuc modulator,ELG1 repair inh,Rab9 promoter act,ELG1 genotox
CCOc1cc(N2CCOCC2)c(OCC)cc1NC(=O)CSc1ccccc1C(=O)O,x,-3%,-1%,-2%,-5%,-3%
CCOC(=O)CN(C)C(=O)CCc1nnc(-c2ccsc2)o1,x,0%,-9%,0%,-2%,-1%
CCC(=O)Nc1ccc(C(=O)COC(=O)Cc2ccsc2)cc1,x,-5%,11µM*,17%,3%,1%
N#CCOc1ccc2oc(-c3ccco3)cc(=O)c2c1,-19%,9%,1%,u,2%,-6%
O=C(N/N=C\c1ccc(Cl)s1)C1COc2ccccc2O1 (stereo not drawn),x,-17%,-15%,u,2%,1%
CCOC(=O)[C@H]1[C@H]2COc3ccc(Cl)cc3[C@@H]2N2C(=O)[C@@H](CO)NC(=O)[C@@]12C,x,x,x,u,x,0%
O=C(N/N=C/c1cn(CCOc2ccccc2)c2ccccc12)c1ccncc1,-23%,1%,u,-12%,-14%,-3%
COc1cc2ccc([C@H](C)NCC#N)cc2cc1OC,-7%[9.22 µM],x,x,x,x,x
CCCCc1c(C)nc2cc(-c3ccco3)[nH]n2c1=O,x,u,12µM*,u,u,u
COc1cc(/C=N/NC(=O)COc2cccc(F)c2)ccc1OS(=O)(=O)c1ccc(C)cc1,-14%,-2%,-13%,18µM*,-12%,-15%
O=C(c1cc(-c2ccccc2)on1)N1CCN(Cc2ccc3c(c2)OCO3)CC1,-16%,-2%,-12%,-30%,-1%,-5%
COc1ccc(S[C@@H](CCN2CC[C@H](NC(=O)OCc3ccccc3)CCC2=O)c2ccccc2)cc1,x,x,x,18µM*,x,-4%
O=C(c1ccc2c(=O)n3c(nc2c1)CCCCC3)N1CCN(C(c2ccccc2)c2ccccc2)CC1,-42%,1%,0%,23µM*,0%,-16%
CCN(CC)c1ccc(/C=N/NC(=O)c2ccco2)cc1,1.6µM*,u,1.5µM*,u,u,5.8µM*
CCOc1ccccc1NC(=O)c1cccc(S(=O)(=O)N(Cc2ccccc2)c2ccccc2OC)c1,-17%,-9%,6%,-17%,-3%,-2%
Cc1ccc(N2CN=C(c3ccccc3)NC2=S)cc1,27%,u,9.5µM*,u,u,15µM*
O=[N+]([O-])c1ccc(S(=O)(=O)N2CCN=C2SCc2ccc(F)cc2)cc1,x,2%,0%,21%,-1%,-1%
CC(C)(C)OC(=O)CNC(=O)c1[nH]cnc1C(=O)N[C@@H](Cc1ccccc1)C(=O)OC(C)(C)C,x,-6%,0%,u,-10%,-10%
Cc1ccc(-n2[nH]c3c4c(ccc3c2=O)C(=O)c2ccccc2C4=O)cc1,-1%,-1%,1%,17%,-8%,4%
CC(C)(C)NC(=O)CSc1nc(-c2ccc(F)cc2)cs1,14µM*,3.5µM*,6.7µM*,u,2µM*,u
Nn1c(-c2ccc(F)cc2)nc2ccccc2c1=O,x,-2%,-3%,-17%,5%,-1%

# Bioassay records (PubChem BioAssay)
